The campaign covered roughly 96,000 compounds. About 20,000 (21%) were called active. Only a sample is shown. Values without a mark were called inactive.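 How the source made its calls: active means CYP2C19 inhibition above a set limit at 5 µM in the primary screen (cut at about 50% in these data); inactive means the rest.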
The compounds below were run against Cytochrome P450 2C19 (Homo sapiens) (UniProt P33261) (assay: blockers of cytochrome P450 2C19 activity – biochemical, luminescence, ADME assay, primary screen (AID 778;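 further: plate controls were negative control wells for no effect and 2.5 mM tranylcypromine positive control for full effect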)). Conditions: CYP2C19 Supersomes, luciferin-H EGE luminescence, 30 min; at 5 µM; hits give high values.
Sequence of Cytochrome P450 2C19 (Homo sapiens) (P33261 whole entry, looked up): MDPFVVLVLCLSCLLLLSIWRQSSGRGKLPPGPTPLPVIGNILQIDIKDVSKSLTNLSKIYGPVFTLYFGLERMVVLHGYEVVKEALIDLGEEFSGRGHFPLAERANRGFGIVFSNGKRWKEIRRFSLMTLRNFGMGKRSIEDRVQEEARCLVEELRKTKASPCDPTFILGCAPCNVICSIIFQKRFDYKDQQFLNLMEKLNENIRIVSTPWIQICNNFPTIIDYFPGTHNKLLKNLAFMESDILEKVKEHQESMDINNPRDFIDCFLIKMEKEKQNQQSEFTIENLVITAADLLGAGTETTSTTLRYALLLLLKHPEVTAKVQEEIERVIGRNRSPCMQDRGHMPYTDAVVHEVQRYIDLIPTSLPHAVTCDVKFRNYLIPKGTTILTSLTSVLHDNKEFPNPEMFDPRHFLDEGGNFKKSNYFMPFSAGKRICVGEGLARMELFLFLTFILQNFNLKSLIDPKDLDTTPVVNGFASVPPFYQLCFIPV

SMILES	inhibition
CCOC(=O)CSc1nnc(CNc2ccc(F)cc2)o1	56.5% (active)
COc1ccc(-c2nn3c(-c4ccccc4)nnc3s2)cc1OC	0.9%
CCC(=O)Nc1cccc(NC(=O)CSc2nnc(-c3ccc(NS(C)(=O)=O)cc3)n2C)c1	23.6%
COc1ccc(S(=O)(=O)N2CCCC(C(=O)N3CCN(C)CC3)C2)cc1C (configuration not stated)	30%
Cc1ccc(C(=O)COc2cccc(NC(=O)c3ccco3)c2)cc1	32.7%
CCOc1ccc(Cn2nnc(C(=O)Nc3ccc(OC)cc3OC)c2N)cc1	-21.9%
Cc1nn(-c2ccccc2)c2[nH]c(C(F)(F)F)cc(=O)c12	-2.2%
CSc1nnc2c(n1)OC(c1ccsc1)N(C(C)=O)c1ccccc1-2 (configuration not stated)	5.9%
COC(CNC(=O)Cn1ncc2ccsc2c1=O)OC	2.1%
Cc1c(C=O)c2ccccn2c1C(=O)c1ccncc1	85.8% (active)
CCCNC(=O)NCc1ccc(N2CCCC2=O)cc1	3.6%
Cc1nc(-c2ccccc2)sc1-c1nc(-c2ccccc2)ncc1S(=O)(=O)c1ccccc1	5.1%
O=C1CCC(=O)N1CCOP1(=O)COc2ccccc2OC1	-14.7%
Cc1cc(N=CC2=C(O)CCCC2=O)no1	2.1%
COc1ccc(CC(=O)Nc2ccc(-c3nnc(-c4ccccc4)o3)cc2)cc1	18%
C1=C(N2CCOCC2)/C(=C/c2nc3ccccc3[nH]2)CC1	20.6%
CS(=O)(=O)N1CCN(C(=O)Cc2ccccc2)CC1	16.8%
Cc1ccc(S(=O)(=O)N2CCCC2CO)cc1 (configuration not stated)	18.4%
CC(C)CNC(=O)c1cc(-c2ccc(Br)cc2)on1	-6.3%
CC1C(c2ccccc2)=[N+]([O-])C2(CCCC2)N1O (configuration not stated)	18.6%
CCC(=NC1CC(C)(C)NC(C)(C)C1)C1=C(O)CC(C)(C)CC1=O	3.6%
CCOC(=O)c1ccc(NC(=O)CSc2nnc(COc3ccccc3OC)n2C)cc1	38.9%
CC(=C1C(=O)c2ccccc2C1=O)N1CCN(c2ccccn2)CC1	13.1%
CCOC(=O)C1=C(O)CSC1=Nc1cccc(Cl)c1	9.1%
Cc1cc(C)c2c(-n3cccc3)c(NC(=O)OCc3ccccc3)sc2n1	4.8%

SMILES	inhibition
Fc1ccc(CNc2nc3ccccc3n3nnnc23)cc1	6%
Cc1nc2nc(CSc3nc4ccccc4s3)cc(=O)n2[nH]1	-9.6%
CCOCCCNS(=O)(=O)Cc1ccccc1	42.5%
CCOc1ccccc1C1C(C(=O)OC)=CN(C)C=C1C(=O)OC	33.6%
Cc1ccc(-c2noc(CSc3nnc(-c4ccncc4)n3-c3ccc(F)cc3)n2)cc1	58.3% (active)
Nc1nonc1-c1nc2ccccc2n1Cc1ccc(F)cc1	44.1%
C/C(=N\NC(=O)Cc1ccc(Cl)cc1)c1ccccn1	39.5%
COc1ccc2c3c(c(=O)oc2c1OCC(=O)C(C)(C)C)CCCC3	15.9%
CCCSc1nc(NCc2ccco2)c2c3c(sc2n1)COC(C)(CC)C3 (configuration not stated)	13.8%
CN(C)CCCn1c(N)c(C#N)c2nc(C#N)c(C#N)nc21	-1.9%
CC1=NC2(CCCc3c2no[n+]3[O-])N(O)C1(C)C (configuration not stated)	-17.9%
CN1C(=O)C(CC(N)=O)N(NC(=O)c2ccc(Cl)cc2)C1=S (configuration not stated)	-7.8%
Cc1cc(C=O)c(C)n1-c1ccc(NC2CCCCC2)c([N+](=O)[O-])c1	-2.5%
CCOC(=O)c1cnc(-n2nc(C)cc2C)nc1-n1nc(C)cc1C	5.2%
CCC(=O)Nc1ccc(C(=O)Nc2cc(C)on2)cc1	14.7%
CCC1(C)Cc2c(sc3[nH]c(=S)n(Cc4ccccc4)c(=O)c23)CO1 (configuration not stated)	9.8%
Fc1ccc(-n2c(Cc3ccccc3)nnc2SCc2nc(-c3ccc(Cl)cc3)no2)cc1	80% (active)
O=C(Nc1nc(-c2ccc3c(c2)OCO3)cs1)c1ccncc1	63.2% (active)
Nc1c(-c2ccc(F)cc2)cnn1C1CCS(=O)(=O)C1 (configuration not stated)	-15.6%
CCCN(CCC)C(=O)C1c2ccccc2Oc2ccccc21	57.1% (active)
COCCn1c(SCc2nc3cc(OC)c(OC)cc3c(=O)[nH]2)nnc1-c1ccncc1	-13.4%
COc1ccccc1CCNC(=O)c1cnccn1	22.6%
Cn1c(CNc2nc(-c3ccccc3)cs2)nnc1SCC(=O)c1ccccc1	86.5% (active)
CC1CCCN(c2ccc(C(=O)NCCc3ccccc3)cn2)C1 (configuration not stated)	60.7% (active)
O=C(CSc1nnc(Cc2ccccc2)n1-c1ccccc1)N1CCOCC1	8.2%

SMILES	inhibition
Cc1ccccc1NC(=O)c1cnn(-c2ccccc2)c1NC(=O)c1ccco1	-2.6%
COc1cc(OC)cc(C(=O)Nc2ncc3c(n2)CC(C)(C)CC3=O)c1	9.1%
CCc1nc(C)cn1S(=O)(=O)c1cc(OC)c(C)cc1C	45.7%
CN(Cc1ccccc1)c1nc2c(c(=O)[nH]c(=O)n2C)n1CCSc1nc2ccccc2[nH]1	38.5%
COc1ccc(OC)c(C(c2nnnn2C(C)(C)C)N2CCc3ccccc3C2)c1 (configuration not stated)	94.8% (active)
CN(C)/C=C(/C(=O)c1ccc(Cl)cc1)S(=O)(=O)c1ccccc1	27.2%
CCOC(=O)c1c(C2CC2)csc1NC(=O)CSCc1c(C)noc1C	64% (active)
CSc1ccc(/C=N\NC(=O)COc2ccc(Cl)cc2Br)cc1	76.4% (active)
O=C(CCCOc1ccccc1)NCc1ccco1	36.6%
Cn1c(NN)nc2sc3c(c2c1=O)CCC3	78.4% (active)
O=C(NCCc1ccccc1)/C(=C\c1ccc([N+](=O)[O-])cc1)NC(=O)c1ccccc1	-1.2%
Cc1cc(C(F)(F)F)nn1CC(=O)N1CCCC1	-1.5%
Cc1cc(=O)[nH]c(SCc2cccc(F)c2)n1	7%
Cc1c(-c2ccccc2)cn2c1-c1ccc(C)n1CC2	1.7%
Nc1nc(SCc2ccccc2Cl)n[nH]1	0.1%
Cc1ccc(S(=O)(=O)n2nc(OC(=O)C(C)(C)C)cc2N)cc1	21.6%
CCOc1cc(/C=N/O)cc(Br)c1OC	45.6%
Cc1ccccc1-n1c(C)cc(/C=N/NC(=O)c2ccc(CN3CCOCC3)cc2)c1C	24.3%
COC(=O)C1=C(C)Nc2ncnn2C1c1ccco1 (configuration not stated)	-5.4%
O=C(N/N=C\c1ccc(-c2ccc(Cl)c(Cl)c2)o1)C(=O)N1CCCC1	16.3%
COc1ccc(N2C(=O)C3CCCN3C2c2cccc(OC)c2)cc1 (configuration not stated)	30.1%
c1ccc(CSc2ncnc3c2sc2nc(N4CCOCC4)c4c(c23)CCCC4)cc1	4%
CCOc1cccc(C(=O)Nc2cnn(Cc3ccccc3)c2)c1	8.6%
O=C(Nc1ccc(Cl)cc1)N1CCc2[nH]c3ccccc3c2C1	13.4%
CC(=O)Nc1nc(C)c(Cc2ccccc2)c(=O)[nH]1	6.3%

SMILES	inhibition
COc1ccc(C2CC(=O)Nc3sc(=N)c4c(N)c(C#N)c(N)nc4c32)cc1OC (configuration not stated)	38.9%
COc1ccccc1-c1nc(C(F)(F)F)c(OC)o1	-4.3%
NC(N)=N/N=C/c1ccc(OCc2ccc(Cl)cc2Cl)cc1	-10.2%
Cc1cccc(NC(=O)COc2ccccc2C)n1	32%
O=C(Nc1ccc2c(c1)OCCO2)c1ccc(Cl)c(S(=O)(=O)N2CCCCC2)c1	96.4% (active)
CCc1c(C)nc2cc(C)[nH]n2c1=O	-0.7%
CCCC(C)C(=O)Nc1ccc(NC(C)=O)cc1 (configuration not stated)	-6.8%
CCC(C)Sc1nnc(-c2c[nH]c3ccccc23)n1CCOC (configuration not stated)	15.6%
Oc1ccc2nc(Cc3ccccc3)[nH]c2c1	23.6%
CCOC(=O)c1c(NC(=O)CSc2nnc(Cc3csc(N)n3)n2C)sc(C)c1C	16.5%
COc1ccc(Cl)cc1NC(=O)c1oc(C)nc1C	-9%
COc1ccc(C2C(C#N)=C(N)Oc3n[nH]c(C)c32)cc1CN1CCN(c2ccc(F)cc2)CC1 (configuration not stated)	70.4% (active)
Cc1nnc(NC2=NCCCCC2)o1	-3.5%
COc1cccc(C(=O)Nc2ccc(NC(=O)c3ccco3)cn2)c1	38.7%
N#CC1=C(N)Oc2c(sc3ccccc23)C1c1ccco1 (configuration not stated)	22.6%
Cc1occc1C(=O)Nc1nnc(-c2ccncc2)s1	98.1% (active)
Cn1c(Cc2csc(N)n2)nnc1SC/C=C/c1ccccc1	61.6% (active)
O=C(NCc1cccnc1)c1ccc(CS(=O)(=O)c2ccc(Br)cc2)o1	100% (active)
COC(=O)C1=C(Nc2ccc(OC)cc2)C=C(C)C(C(=O)OC)C1c1ccc(C)cc1 (configuration not stated)	33.3%
CC(NC(=O)c1cc(-c2ccccc2)on1)c1ccccc1 (configuration not stated)	13%
O=C(c1ccc(O)cc1)c1ccc(C(=O)O)c(C(=O)O)c1	-0.1%
CCS(=O)(=O)n1nc(-c2ccccc2)nc1SCc1ccccc1	90.1% (active)

Source: PubChem BioAssay AID778 (Sanford-Burnham Center for Chemical Genomics, 2007)
